This note sets out measurements from PubChem BioAssay (NCI).

About 79,000 compounds went through this panel and 15% of them were active in at least one assay; those are over-represented in the sample as a whole. A number with no mark means an inactive call. Calls of active or inactive are those of the source. Rule as the data show it: active = growth inhibition above about 70%; inactive = the rest.

Assay [1] can be described thus: NCI Yeast Anticancer Drug Screen. Data for the rad50 strain (AID 155).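 Also: 0% = growth of vehicle-only cultures of the same strain.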 Conditions: S. cerevisiae rad50 strain growth inhibition, active compounds read high. The essentials:
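Cells are treated with compound, grown, and their growth is then scored against vehicle-only cultures of the same repair-deficient yeast strain.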

Assay [2] can be described thus: NCI Yeast Anticancer Drug Screen. Data for the mec2-1 strain (AID 157). Conditions: S. cerevisiae mec2-1 strain, active compounds read high. The essentials:
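Readout is yeast growth inhibition, normalised to vehicle-treated controls, in the mec2-1 strain exposed to compound.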

Assay [3] in a line: NCI Yeast Anticancer Drug Screen. Data for the sgs1 mgt1 strain (AID 161).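 Also: 0% = growth of cultures given vehicle only.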 Conditions: S. cerevisiae sgs1 mgt1 strain, active compounds read high. Summed up: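 Percent growth inhibition was derived by comparing compound-exposed mutant yeast with vehicle-exposed cultures. The strain carries alterations in DNA damage repair.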
A short description of assay [4]: NCI Yeast Anticancer Drug Screen. Data for the cln2 rad14 strain (AID 165).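 Also: 0% = growth equal to vehicle treated cultures.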 To be noted: S. cerevisiae cln2 rad14 strain, active compounds read high. The essentials:
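Relative to vehicle controls, growth inhibition of compound-treated cln2 rad14 yeast was recorded.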

The nature of assay [5]: NCI Yeast Anticancer Drug Screen. Data for the bub3 strain (AID 167). Conditions: S. cerevisiae bub3 mutant strain, active compounds read high. Summed up:
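Part of a panel of yeast mutants defective in DNA damage repair or cell cycle regulation. Each strain is grown with compound, and inhibition is calculated relative to solvent-treated cultures.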

The nature of assay [6]: NCI Yeast Anticancer Drug Screen. Data for the mlh1 rad18 strain (AID 175). To be noted: S. cerevisiae mlh1 rad18 strain growth inhibition, active compounds read high. Summed up:
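Test agents were incubated with a yeast strain of defined genotype (DNA damage repair defect). Inhibition of growth was derived by comparison with vehicle-exposed cultures.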

Where [7] appears, read: at 5.0 µM (retest, dose inferred, filed as 0.5).
Setting [8] is: at 50.0 µM (retest, dose inferred, filed as 5.0).

For the compound `N#C[S-].[Nd+3].c1cnc2c(c1)ccc1cccnc12.c1cnc2c(c1)ccc1cccnc12.c1cnc2c(c1)ccc1cccnc12`, the growth inhibition was 91% (active) in assay [1] (setting [7]); 99% (active) in assay [1] (setting [8]); 93% (active) in assay [1] (at 50.0 µM); 98% (active) in assay [2] (setting [7]); 100% (active) in assay [2] (setting [8]); 94.8% (active) in assay [2] (at 50.0 µM). The growth inhibition is 98% (active) in assay [3] (setting [7]); 99% (active) in assay [3] (setting [8]); 94.2% (active) in assay [3] (at 50.0 µM); 93% (active) in assay [4] (setting [7]); 98% (active) in assay [4] (setting [8]); 93.7% (active) in assay [4] (at 50.0 µM). The growth inhibition was 98% (active) in assay [5] (setting [7]); 99% (active) in assay [5] (setting [8]); 93.2% (active) in assay [5] (at 50.0 µM); 98% (active) in assay [6] (setting [7]); 99% (active) in assay [6] (setting [8]); 92.8% (active) in assay [6] (at 50.0 µM).
Turning to `COC(=O)C1=C(C)N2CCSC2(C)C(C(=O)OC)C1c1cccc(Cl)c1` (centres undefined), the growth inhibition in assay [1] (setting [7]) is -21%; in assay [1] (setting [8]), 85% (active); in assay [1] (at 50.0 µM) it was 80.3% (active); in assay [2] (setting [7]), 4%; in assay [2] (setting [8]), 77% (active); in assay [2] (at 50.0 µM) it was 79.5% (active). Also, the growth inhibition in assay [3] (setting [7]) was 0%; in assay [3] (setting [8]), 84% (active); in assay [3] (at 50.0 µM), 82.3% (active); in assay [4] (setting [7]) it was 17%; in assay [4] (setting [8]), 66%; in assay [4] (at 50.0 µM) it was 69.1%. The growth inhibition in assay [5] (setting [7]) is 13%; in assay [5] (setting [8]), 89% (active); in assay [5] (at 50.0 µM) it was 81.5% (active); in assay [6] (setting [7]) it was 6%; in assay [6] (setting [8]), 90% (active); in assay [6] (at 50.0 µM), 73.2% (active).
Take `c1ccc2c[n+](CCCCCCCCCC[n+]3ccc4ccccc4c3)ccc2c1`: the growth inhibition was 67% in assay [1] (setting [7]); 95% (active) in assay [1] (setting [8]); 89.2% (active) in assay [1] (at 50.0 µM); 70% (active) in assay [2] (setting [7]); 98% (active) in assay [2] (setting [8]); 91.2% (active) in assay [2] (at 50.0 µM). For the same compound, the growth inhibition in assay [3] (setting [7]) is 79% (active); in assay [3] (setting [8]), 98% (active); in assay [3] (at 50.0 µM), 90.5% (active); in assay [4] (setting [7]), 68%; in assay [4] (setting [8]), 98% (active); in assay [4] (at 50.0 µM), 83.7% (active). Further, the growth inhibition in assay [5] (setting [7]) is 88% (active); in assay [5] (setting [8]), 99% (active); in assay [5] (at 50.0 µM), 91.3% (active); in assay [6] (setting [7]), 72% (active); in assay [6] (setting [8]), 94% (active); in assay [6] (at 50.0 µM), 88.1% (active).
`CCC[CH2][Sn]([F])([CH2]CCC)[O][Sn]([F])([CH2]CCC)[CH2]CCC`: the growth inhibition is 51% in assay [1] (setting [7]); 98% (active) in assay [1] (setting [8]); 97.5% (active) in assay [1] (at 50.0 µM); 46% in assay [2] (setting [7]); 99% (active) in assay [2] (setting [8]); 98.9% (active) in assay [2] (at 50.0 µM). In addition, the growth inhibition in assay [3] (setting [7]) is 50%; in assay [3] (setting [8]), 98% (active); in assay [3] (at 50.0 µM), 98.2% (active); in assay [4] (setting [7]), 34%; in assay [4] (setting [8]) it was 98% (active); in assay [4] (at 50.0 µM), 98.3% (active). In addition, the growth inhibition in assay [5] (setting [7]) was 54%; in assay [5] (setting [8]), 96% (active); in assay [5] (at 50.0 µM) it was 98.5% (active); in assay [6] (setting [7]) it was 48%; in assay [6] (setting [8]), 97% (active); in assay [6] (at 50.0 µM), 98.2% (active).
On to `NC(N)=N/N=C1\C(=O)N(c2ccc(Cl)cc2)C(=O)C1C(=O)Nc1ccc(Cl)cc1` (centres undefined), for which the growth inhibition is 1% in assay [1] (setting [7]); -2% in assay [1] (setting [8]); 54.6% in assay [1] (at 50.0 µM); 14% in assay [2] (setting [7]); 17% in assay [2] (setting [8]); 46.1% in assay [2] (at 50.0 µM). In addition, the growth inhibition in assay [3] (setting [7]) was 5%; in assay [3] (setting [8]), 11%; in assay [3] (at 50.0 µM), 76.1% (active); in assay [4] (setting [7]) it was 0%; in assay [4] (setting [8]) it was -3%; in assay [4] (at 50.0 µM) it was -8.8%. The growth inhibition in assay [5] (setting [7]) is 8%; in assay [5] (setting [8]) it was 19%; in assay [5] (at 50.0 µM), -7.75%; in assay [6] (setting [7]) it was 2%; in assay [6] (setting [8]) it was -14%; in assay [6] (at 50.0 µM), 83.1% (active).
For the compound `ClC1=C(Cl)C2(Cl)C(C3CO3)CC1(Cl)C2(Cl)Cl` (centres undefined), the growth inhibition was 0% in assay [1] (setting [7]); 10% in assay [1] (setting [8]); 76.1% (active) in assay [1] (at 50.0 µM); -1% in assay [2] (setting [7]); 11% in assay [2] (setting [8]); 69.3% in assay [2] (at 50.0 µM). In addition, the growth inhibition in assay [3] (setting [7]) was -2%; in assay [3] (setting [8]), 12%; in assay [3] (at 50.0 µM), 90.8% (active); in assay [4] (setting [7]), -12%; in assay [4] (setting [8]), -13%; in assay [4] (at 50.0 µM), 34.4%. For the same compound, the growth inhibition in assay [5] (setting [7]) was 4%; in assay [5] (setting [8]), 28%; in assay [5] (at 50.0 µM) it was 89.7% (active); in assay [6] (setting [7]), 0%; in assay [6] (setting [8]), 18%; in assay [6] (at 50.0 µM), 55.9%.
In the case of `CC1(C)CC(=O)C([Se]C2=C(O)CC(C)(C)CC2=O)=C(O)C1`, the growth inhibition in assay [1] (setting [7]) was 96% (active); in assay [1] (setting [8]), 99% (active); in assay [1] (at 50.0 µM) it was 99.6% (active); in assay [2] (setting [7]), 91% (active); in assay [2] (setting [8]) it was 99% (active); in assay [2] (at 50.0 µM) it was 99.8% (active). Further, the growth inhibition was 86% (active) in assay [3] (setting [7]); 99% (active) in assay [3] (setting [8]); 99.8% (active) in assay [3] (at 50.0 µM); 35% in assay [4] (setting [7]); 99% (active) in assay [4] (setting [8]); 99.4% (active) in assay [4] (at 50.0 µM). Besides, the growth inhibition in assay [5] (setting [7]) is 40%; in assay [5] (setting [8]) it was 99% (active); in assay [5] (at 50.0 µM) it was 99.6% (active); in assay [6] (setting [7]) it was 94% (active); in assay [6] (setting [8]) it was 99% (active); in assay [6] (at 50.0 µM), 99.3% (active).
Regarding `CC(C)[O-].CC(C)[O-].[O-]c1cccc2cccnc12.[O-]c1cccc2cccnc12.[Ti+4]`, the growth inhibition is 6% in assay [1] (setting [7]); 6% in assay [1] (setting [8]); 55.5% in assay [1] (at 50.0 µM); 11% in assay [2] (setting [7]); 11% in assay [2] (setting [8]); 70.8% (active) in assay [2] (at 50.0 µM). Further, the growth inhibition is 4% in assay [3] (setting [7]); 4% in assay [3] (setting [8]); 37.6% in assay [3] (at 50.0 µM); 6% in assay [4] (setting [7]); 6% in assay [4] (setting [8]); 51.8% in assay [4] (at 50.0 µM). In addition, the growth inhibition was -3% in assay [5] (setting [7]); -3% in assay [5] (setting [8]); 64.8% in assay [5] (at 50.0 µM); -24% in assay [6] (setting [7]); -24% in assay [6] (setting [8]); 58.9% in assay [6] (at 50.0 µM).
